Results on one sequence are retold here after PMC7862700, “An all-to-all approach to the identification of sequence-specific readers for epigenetic DNA modifications on cytosine”.

Experiment in all cases: DAPPL (digital affinity profiling via proximity ligation, sequencing); 10 mM Tris-HCl pH 7.5, 50 mM NaCl, 1 mM DTT, 4% glycerol, room temperature, 30 min; GST-TFs on glutathione beads, 16-mer random dsDNA library, 0.1% formaldehyde crosslink after washing; high values mean tight binding
Experiment [1] concerns the target T1, FEV (Homo sapiens, UniProt Q99581 1-238).
T1 sequence: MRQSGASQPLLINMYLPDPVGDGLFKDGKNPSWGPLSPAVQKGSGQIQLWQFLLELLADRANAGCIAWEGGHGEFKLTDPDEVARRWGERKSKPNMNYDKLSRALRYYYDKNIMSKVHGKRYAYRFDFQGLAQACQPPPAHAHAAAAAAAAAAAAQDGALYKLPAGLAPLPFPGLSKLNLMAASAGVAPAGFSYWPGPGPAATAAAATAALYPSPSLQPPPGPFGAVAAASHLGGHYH
As to conditions: protein: recombinant; tags: N-terminal GST; dsDNA, one strand shown. The gist of the method: (§1)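 Human transcription factors carrying a GST fusion were produced in yeast, bound to glutathione beads, tagged with DNA barcodes and pooled together with a tag-only sample. Each pool was held with 200 nmole of a random double-stranded 16-mer DNA library in Tris/NaCl/DTT/glycerol buffer for 30 min at room temperature, then washed, crosslinked in 0.1% formaldehyde, proximity-ligated with BsaI/T4 ligase (1 h, 37 °C), PCR-amplified and sequenced on an Illumina NextSeq500. Binding signal is the read frequency of each hexamer for a given factor divided by its frequency in the tag-only sample.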

The target in experiment [2] is ETV5 (Homo sapiens, UniProt P41161 1-510). As to conditions: protein: recombinant; tags: N-terminal GST; dsDNA, one strand shown. Summed up: as §1
Sequence of ETV5 (P41161 whole entry): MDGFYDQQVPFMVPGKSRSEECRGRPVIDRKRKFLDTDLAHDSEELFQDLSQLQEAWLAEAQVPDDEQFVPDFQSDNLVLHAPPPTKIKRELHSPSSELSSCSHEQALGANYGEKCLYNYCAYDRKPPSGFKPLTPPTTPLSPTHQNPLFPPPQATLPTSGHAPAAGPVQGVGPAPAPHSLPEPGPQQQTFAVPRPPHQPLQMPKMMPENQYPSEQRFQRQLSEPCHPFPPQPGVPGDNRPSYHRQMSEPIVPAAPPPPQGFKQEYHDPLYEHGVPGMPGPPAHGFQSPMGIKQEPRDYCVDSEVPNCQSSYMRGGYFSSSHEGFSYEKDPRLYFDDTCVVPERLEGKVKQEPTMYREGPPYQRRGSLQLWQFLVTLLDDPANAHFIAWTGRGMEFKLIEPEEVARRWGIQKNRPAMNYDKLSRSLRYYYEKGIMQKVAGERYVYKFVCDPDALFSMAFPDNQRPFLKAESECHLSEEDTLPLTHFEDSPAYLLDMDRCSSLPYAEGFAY
The target in experiment [3] is HSF1 (Homo sapiens, UniProt Q00613 1-529). As to conditions: protein: recombinant; tags: N-terminal GST; chain copies: 3; dsDNA, one strand shown. Summed up: as §1
Sequence of HSF1 (Q00613 whole entry): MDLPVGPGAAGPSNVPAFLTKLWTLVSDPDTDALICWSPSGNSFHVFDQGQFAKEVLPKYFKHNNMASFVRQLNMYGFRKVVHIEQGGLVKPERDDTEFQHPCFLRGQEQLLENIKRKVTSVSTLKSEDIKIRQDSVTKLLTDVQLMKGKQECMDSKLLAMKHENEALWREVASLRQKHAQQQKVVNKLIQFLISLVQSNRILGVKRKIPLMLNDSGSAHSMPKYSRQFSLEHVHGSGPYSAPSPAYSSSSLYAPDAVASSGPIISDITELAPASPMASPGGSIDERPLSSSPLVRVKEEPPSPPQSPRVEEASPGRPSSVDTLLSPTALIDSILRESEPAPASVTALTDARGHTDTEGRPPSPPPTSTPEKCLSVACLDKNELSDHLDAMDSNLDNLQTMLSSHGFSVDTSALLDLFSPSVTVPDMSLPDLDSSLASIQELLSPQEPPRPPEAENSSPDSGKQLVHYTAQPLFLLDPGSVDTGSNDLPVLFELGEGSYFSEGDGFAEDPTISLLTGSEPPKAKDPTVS
The target of experiment [4] is T2, SPIC (Homo sapiens, UniProt Q8N5J4 1-248).
T2 sequence: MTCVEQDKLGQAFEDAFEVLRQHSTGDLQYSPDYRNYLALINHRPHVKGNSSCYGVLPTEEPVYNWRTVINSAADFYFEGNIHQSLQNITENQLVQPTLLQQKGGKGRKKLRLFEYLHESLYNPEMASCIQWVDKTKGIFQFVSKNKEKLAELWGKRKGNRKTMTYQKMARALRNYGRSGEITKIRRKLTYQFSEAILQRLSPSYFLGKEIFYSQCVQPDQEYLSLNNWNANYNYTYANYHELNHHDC
As to conditions: protein: recombinant; tags: N-terminal GST; dsDNA, one strand shown. Summed up:
as §1

The target of experiment [5] is ELF4 (Homo sapiens, UniProt Q99607 1-663). The note with it: protein: recombinant; tags: N-terminal GST; dsDNA, one strand shown. Summed up:
as §1

For experiment [6], the target named is T3, ELK4 (Homo sapiens, UniProt P28324-2 1-405).
T3 sequence: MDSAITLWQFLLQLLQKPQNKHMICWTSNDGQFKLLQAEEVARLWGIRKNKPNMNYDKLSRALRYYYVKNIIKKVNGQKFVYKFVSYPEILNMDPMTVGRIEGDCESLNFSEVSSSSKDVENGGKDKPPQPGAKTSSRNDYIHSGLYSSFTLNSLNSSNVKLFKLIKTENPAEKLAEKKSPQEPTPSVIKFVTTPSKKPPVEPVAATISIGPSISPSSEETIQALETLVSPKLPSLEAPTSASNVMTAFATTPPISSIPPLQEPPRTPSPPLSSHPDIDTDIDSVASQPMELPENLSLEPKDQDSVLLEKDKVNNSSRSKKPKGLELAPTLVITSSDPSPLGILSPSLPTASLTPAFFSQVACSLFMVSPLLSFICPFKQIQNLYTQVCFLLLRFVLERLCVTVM
As to conditions: protein: recombinant; tags: N-terminal GST; dsDNA, one strand shown. Summed up: as §1

Experiment [7] has as its target T4, ETV2 (Homo sapiens, UniProt O00321 1-342).
T4 sequence: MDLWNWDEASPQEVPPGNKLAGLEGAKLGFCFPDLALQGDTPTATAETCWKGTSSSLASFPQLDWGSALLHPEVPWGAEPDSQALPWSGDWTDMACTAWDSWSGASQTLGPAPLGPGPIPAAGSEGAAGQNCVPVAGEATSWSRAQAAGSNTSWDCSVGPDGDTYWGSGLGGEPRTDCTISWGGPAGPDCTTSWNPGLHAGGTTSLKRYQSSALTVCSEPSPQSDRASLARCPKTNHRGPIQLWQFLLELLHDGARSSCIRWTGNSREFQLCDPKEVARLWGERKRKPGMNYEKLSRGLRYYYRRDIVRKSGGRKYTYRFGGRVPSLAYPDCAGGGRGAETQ
As to conditions: protein: recombinant; tags: N-terminal GST; dsDNA, one strand shown. Summed up: as §1

The target of experiment [8] is T5, ELF3 (Homo sapiens, UniProt P78545 1-371).
T5 sequence: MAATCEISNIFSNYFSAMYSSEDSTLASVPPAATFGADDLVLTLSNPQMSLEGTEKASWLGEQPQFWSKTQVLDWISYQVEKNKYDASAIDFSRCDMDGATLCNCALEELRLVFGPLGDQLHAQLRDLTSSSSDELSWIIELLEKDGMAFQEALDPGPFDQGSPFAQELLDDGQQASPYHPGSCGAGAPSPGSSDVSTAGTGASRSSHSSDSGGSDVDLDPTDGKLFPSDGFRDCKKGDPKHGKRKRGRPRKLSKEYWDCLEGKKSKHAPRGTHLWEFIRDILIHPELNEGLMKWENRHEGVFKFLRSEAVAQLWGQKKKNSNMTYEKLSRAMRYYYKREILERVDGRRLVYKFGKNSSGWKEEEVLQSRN
As to conditions: protein: recombinant; tags: N-terminal GST; dsDNA, one strand shown. The gist of the method: as §1

For experiment [9], the target named is CRX (Homo sapiens, UniProt O43186 1-299). As to conditions: protein: recombinant; tags: N-terminal GST; dsDNA, one strand shown. The gist of the method:
as §1

Experiment [10] addresses ETV1 (Homo sapiens, UniProt P50549 1-477). As to conditions: protein: recombinant; tags: N-terminal GST; dsDNA, one strand shown. The gist of the method: as §1
Experiment [11] has as its target T6, ERF (Homo sapiens, UniProt P50548 1-548).
T6 sequence: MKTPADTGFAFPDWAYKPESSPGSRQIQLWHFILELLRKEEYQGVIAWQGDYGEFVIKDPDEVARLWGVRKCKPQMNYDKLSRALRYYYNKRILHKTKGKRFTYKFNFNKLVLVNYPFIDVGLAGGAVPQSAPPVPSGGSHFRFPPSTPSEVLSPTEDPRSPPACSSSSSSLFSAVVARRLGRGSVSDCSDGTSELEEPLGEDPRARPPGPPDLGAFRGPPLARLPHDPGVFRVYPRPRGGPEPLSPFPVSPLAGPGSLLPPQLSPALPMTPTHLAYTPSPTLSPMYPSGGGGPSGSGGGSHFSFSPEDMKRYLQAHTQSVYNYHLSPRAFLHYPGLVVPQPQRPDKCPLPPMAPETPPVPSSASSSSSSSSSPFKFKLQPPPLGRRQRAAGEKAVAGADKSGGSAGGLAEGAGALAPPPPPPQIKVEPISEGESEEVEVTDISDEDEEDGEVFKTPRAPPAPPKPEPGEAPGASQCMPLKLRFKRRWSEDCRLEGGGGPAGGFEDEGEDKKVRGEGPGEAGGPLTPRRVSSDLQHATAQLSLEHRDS
The note with it: protein: recombinant; tags: N-terminal GST; dsDNA, one strand shown. The gist of the method: as §1

For experiment [12], the target named is T7, ETV3L (Homo sapiens, UniProt Q6ZN32 1-361).
T7 sequence: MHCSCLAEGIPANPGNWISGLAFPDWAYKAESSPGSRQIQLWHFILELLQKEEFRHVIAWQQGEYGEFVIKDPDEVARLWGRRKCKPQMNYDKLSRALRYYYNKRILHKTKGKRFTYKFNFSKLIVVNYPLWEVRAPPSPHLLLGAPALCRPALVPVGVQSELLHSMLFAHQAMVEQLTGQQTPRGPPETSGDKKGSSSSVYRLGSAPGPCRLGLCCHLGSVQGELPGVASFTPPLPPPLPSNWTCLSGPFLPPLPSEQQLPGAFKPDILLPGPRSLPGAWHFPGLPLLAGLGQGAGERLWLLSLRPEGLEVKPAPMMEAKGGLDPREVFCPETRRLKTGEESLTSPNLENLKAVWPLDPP
The note with it: protein: recombinant; tags: N-terminal GST; dsDNA, one strand shown. Summed up: as §1

The target in experiment [13] is T8, ETS2 (Homo sapiens, UniProt P15036 1-469).
T8 sequence: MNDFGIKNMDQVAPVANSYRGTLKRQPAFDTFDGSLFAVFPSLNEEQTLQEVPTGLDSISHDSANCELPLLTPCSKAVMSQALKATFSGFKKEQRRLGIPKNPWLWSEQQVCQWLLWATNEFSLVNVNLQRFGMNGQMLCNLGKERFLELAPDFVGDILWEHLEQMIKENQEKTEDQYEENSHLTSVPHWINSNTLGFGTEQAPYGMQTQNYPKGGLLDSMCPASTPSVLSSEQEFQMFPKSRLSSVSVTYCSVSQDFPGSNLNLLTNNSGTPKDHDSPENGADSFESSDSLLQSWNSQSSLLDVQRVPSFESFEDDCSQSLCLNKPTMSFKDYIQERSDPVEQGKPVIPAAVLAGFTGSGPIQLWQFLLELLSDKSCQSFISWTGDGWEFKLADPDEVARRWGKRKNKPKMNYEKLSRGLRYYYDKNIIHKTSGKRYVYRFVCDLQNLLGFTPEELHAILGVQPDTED
The note with it: protein: recombinant; tags: N-terminal GST; dsDNA, one strand shown. Summed up: as §1

The target of experiment [14] is T9, SPDEF (Homo sapiens, UniProt O95238 1-335).
T9 sequence: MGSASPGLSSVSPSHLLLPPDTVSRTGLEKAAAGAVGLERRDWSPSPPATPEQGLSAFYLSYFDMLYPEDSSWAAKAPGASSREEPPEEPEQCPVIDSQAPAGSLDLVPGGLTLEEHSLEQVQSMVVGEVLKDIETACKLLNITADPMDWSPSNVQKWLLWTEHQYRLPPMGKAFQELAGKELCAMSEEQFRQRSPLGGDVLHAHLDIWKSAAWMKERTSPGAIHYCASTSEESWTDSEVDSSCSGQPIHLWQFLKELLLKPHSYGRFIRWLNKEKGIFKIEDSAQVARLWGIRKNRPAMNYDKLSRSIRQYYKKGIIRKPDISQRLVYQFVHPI
The note with it: protein: recombinant; tags: N-terminal GST; dsDNA, one strand shown. The gist of the method:
as §1

The target of experiment [15] is T10, ETV7 (Homo sapiens, UniProt Q9Y603 1-341).
T10 sequence: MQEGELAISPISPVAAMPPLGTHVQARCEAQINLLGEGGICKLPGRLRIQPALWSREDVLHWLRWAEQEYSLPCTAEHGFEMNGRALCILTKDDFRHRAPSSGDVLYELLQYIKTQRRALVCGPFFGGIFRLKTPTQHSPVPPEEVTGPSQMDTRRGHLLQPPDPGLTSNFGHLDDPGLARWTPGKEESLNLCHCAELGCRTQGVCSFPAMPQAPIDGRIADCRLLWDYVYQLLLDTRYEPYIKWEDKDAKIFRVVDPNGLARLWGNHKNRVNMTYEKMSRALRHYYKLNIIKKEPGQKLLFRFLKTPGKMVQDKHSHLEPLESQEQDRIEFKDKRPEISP
As to conditions: protein: recombinant; tags: N-terminal GST; dsDNA, one strand shown. Summed up: as §1

Experiment [16] deals with T11, ELF5 (Homo sapiens, UniProt Q9UKW6-2 1-255).
T11 sequence: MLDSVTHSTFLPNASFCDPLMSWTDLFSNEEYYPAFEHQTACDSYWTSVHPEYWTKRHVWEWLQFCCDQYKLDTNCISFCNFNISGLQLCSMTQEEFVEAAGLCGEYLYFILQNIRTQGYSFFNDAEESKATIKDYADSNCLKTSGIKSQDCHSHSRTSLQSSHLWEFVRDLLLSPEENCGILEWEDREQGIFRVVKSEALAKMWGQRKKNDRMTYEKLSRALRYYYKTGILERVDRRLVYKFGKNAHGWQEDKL
As to conditions: protein: recombinant; tags: N-terminal GST; dsDNA, one strand shown. Summed up:
as §1

Experiment [17] deals with T12, ETV3 (Homo sapiens, UniProt P41162-2 1-143).
T12 sequence: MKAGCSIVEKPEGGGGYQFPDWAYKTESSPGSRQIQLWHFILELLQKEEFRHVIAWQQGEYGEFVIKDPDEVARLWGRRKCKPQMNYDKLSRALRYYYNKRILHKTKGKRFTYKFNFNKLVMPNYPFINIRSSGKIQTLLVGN
The note with it: protein: recombinant; tags: N-terminal GST; dsDNA, one strand shown. The gist of the method: as §1

In experiment [18] the target is ETV6 (Homo sapiens, UniProt P41212 1-452). The note with it: protein: recombinant; tags: N-terminal GST; dsDNA, one strand shown. Summed up:
as §1

Sequence of ETV1 (P50549 whole entry): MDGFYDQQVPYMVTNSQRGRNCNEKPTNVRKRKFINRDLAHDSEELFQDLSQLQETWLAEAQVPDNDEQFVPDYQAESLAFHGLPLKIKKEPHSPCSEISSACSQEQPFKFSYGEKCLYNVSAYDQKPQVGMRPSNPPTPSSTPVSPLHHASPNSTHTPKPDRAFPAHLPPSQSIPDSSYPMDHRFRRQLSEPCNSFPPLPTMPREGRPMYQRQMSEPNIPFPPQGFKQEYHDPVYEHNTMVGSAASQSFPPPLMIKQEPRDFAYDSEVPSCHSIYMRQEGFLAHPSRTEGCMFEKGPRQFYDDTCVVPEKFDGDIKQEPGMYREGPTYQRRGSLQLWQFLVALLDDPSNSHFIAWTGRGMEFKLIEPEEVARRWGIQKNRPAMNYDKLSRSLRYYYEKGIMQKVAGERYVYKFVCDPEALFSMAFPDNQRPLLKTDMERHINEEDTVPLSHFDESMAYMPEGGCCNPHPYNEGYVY
Sequence of CRX (O43186 whole entry): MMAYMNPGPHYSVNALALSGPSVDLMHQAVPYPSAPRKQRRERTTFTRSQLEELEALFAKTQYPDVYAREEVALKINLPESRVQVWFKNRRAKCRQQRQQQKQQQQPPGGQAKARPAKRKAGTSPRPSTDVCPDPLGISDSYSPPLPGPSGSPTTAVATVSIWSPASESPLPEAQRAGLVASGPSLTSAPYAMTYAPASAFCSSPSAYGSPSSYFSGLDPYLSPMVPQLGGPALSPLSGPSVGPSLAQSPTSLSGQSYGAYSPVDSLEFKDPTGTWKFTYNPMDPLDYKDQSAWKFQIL
Sequence of ELF4 (Q99607 whole entry): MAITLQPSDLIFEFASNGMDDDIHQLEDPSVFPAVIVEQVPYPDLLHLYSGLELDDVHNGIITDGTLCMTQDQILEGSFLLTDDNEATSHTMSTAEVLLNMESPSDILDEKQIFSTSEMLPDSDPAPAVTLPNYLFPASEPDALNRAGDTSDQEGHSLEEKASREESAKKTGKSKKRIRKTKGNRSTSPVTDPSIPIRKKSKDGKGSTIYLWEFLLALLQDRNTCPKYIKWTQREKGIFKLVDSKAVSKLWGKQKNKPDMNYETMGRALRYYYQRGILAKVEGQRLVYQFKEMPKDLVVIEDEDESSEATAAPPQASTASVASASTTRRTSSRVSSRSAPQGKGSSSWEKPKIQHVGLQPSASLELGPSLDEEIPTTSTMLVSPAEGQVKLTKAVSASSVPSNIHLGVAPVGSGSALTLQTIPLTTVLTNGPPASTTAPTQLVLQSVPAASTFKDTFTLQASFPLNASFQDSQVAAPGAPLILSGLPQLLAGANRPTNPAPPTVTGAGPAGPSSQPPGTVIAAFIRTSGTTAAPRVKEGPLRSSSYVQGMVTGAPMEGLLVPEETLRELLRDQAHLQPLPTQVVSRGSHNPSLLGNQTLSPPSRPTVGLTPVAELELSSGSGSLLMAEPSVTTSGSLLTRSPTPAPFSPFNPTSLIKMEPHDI
Sequence of ETV6 (P41212 whole entry): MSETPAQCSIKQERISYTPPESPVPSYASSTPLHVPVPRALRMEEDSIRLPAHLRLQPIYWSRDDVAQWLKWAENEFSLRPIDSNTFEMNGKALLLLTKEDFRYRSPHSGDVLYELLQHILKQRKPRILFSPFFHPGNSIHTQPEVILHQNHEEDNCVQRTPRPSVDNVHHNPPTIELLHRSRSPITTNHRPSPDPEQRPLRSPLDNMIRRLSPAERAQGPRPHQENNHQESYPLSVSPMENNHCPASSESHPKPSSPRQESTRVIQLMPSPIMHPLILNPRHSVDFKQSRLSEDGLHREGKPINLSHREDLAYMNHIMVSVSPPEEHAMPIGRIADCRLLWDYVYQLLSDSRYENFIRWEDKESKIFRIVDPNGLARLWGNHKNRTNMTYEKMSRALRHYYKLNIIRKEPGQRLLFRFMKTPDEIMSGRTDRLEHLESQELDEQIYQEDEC

For TTTTCT, the binding signal in experiment [1] was 1.26 fold enrichment (6-mer frequency, TF over GST control); in [2], 1.28 fold enrichment (6-mer frequency, TF over GST control); in experiment [3], 2.46 fold enrichment (6-mer frequency, TF over GST control); in experiment [4], 1.15 fold enrichment (6-mer frequency, TF over GST control); in experiment [5], 1.46 fold enrichment (6-mer frequency, TF over GST control); in experiment [6] it was 1.32 fold enrichment (6-mer frequency, TF over GST control). Also, the binding signal in experiment [7] was 1.48 fold enrichment (6-mer frequency, TF over GST control); in experiment [8], 1.35 fold enrichment (6-mer frequency, TF over GST control); in experiment [9] it was 1.61 fold enrichment (6-mer frequency, TF over GST control); in experiment [10] it was 1.21 fold enrichment (6-mer frequency, TF over GST control); in experiment [11], 1.36 fold enrichment (6-mer frequency, TF over GST control); in experiment [12], 1.35 fold enrichment (6-mer frequency, TF over GST control). Also, the binding signal in experiment [13] was 1.32 fold enrichment (6-mer frequency, TF over GST control); in experiment [14], 1.28 fold enrichment (6-mer frequency, TF over GST control); in experiment [15] it was 1.42 fold enrichment (6-mer frequency, TF over GST control); in [16], 1.26 fold enrichment (6-mer frequency, TF over GST control); in experiment [17], 1.54 fold enrichment (6-mer frequency, TF over GST control); in experiment [18], 1.32 fold enrichment (6-mer frequency, TF over GST control).
